Measured potencies and affinities stand elsewhere. Records with an inconclusive call do not appear.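 Rule for the calls: active = a valid curve of falling signal whose half-effect concentration is at most ten times the top tested dose; inconclusive = flat curve at 30 to 70% inhibition, or poor fit; inactive = signal rise, flat within 30%, or potency beyond limit.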
The compounds below were run against Scavenger receptor class B member 1 (Mus musculus) (UniProt Q61009) (assay: inhibitors of SR-BI mediated HDL lipid uptake, dose response, ldlA[mSR-BI] cells, fluorescence, cherry pick (AID 493194;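 note: CHO cells lacking LDL receptor and overexpressing mouse SR-BI; cellular uptake of fluorescently labeled HDL measured as cell fluorescence; 0% = median of neutral control wells and -100% = median of positive control wells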)). Details: CHO ldlA[mSR-BI] DiI-HDL uptake fluorescence, 3 h; series mostly up to 35 µM; activity change, negative = inhibition: at the top concentration.
Scavenger receptor class B member 1 (Mus musculus), sequence (Q61009 whole entry, looked up): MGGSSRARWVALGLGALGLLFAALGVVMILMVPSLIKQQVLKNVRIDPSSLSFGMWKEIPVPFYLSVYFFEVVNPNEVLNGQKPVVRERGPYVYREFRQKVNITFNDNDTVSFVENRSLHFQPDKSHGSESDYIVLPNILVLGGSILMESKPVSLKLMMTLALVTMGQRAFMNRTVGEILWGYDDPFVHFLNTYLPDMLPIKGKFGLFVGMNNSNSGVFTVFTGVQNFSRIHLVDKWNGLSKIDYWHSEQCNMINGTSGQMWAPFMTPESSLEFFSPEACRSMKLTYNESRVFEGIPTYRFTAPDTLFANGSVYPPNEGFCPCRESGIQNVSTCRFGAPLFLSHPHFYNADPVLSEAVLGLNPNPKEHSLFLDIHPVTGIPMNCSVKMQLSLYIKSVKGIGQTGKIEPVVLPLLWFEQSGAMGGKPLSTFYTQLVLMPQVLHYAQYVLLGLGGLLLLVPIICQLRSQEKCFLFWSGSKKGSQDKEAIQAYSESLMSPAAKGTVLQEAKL

Activity change, negative = inhibition, inactive:
CC(=O)NCCC1CCN(C(=O)c2cc(COc3ccc(C)nc3)on2)CC1 7.7%
CNc1nc(-c2ccc3c(c2)CCN3C(=O)c2ccccc2F)c(C)s1 -4.41%
CN(C(=O)c1cc(-n2cnnc2)ccc1Cl)c1ccccc1 25.3%
CC(C)C(=O)N1CCc2cc(-c3csc(N)n3)ccc21 -22.1%
COc1ccc(C(=O)CSc2nnc(CNC(=O)c3ccc(S(=O)(=O)N(C)C)cc3)o2)cc1 -22.2%
Cc1cc(C)nc(Nc2n[nH]c(-c3ccc(C(C)(C)C)cc3)n2)n1 -50.8%
c1ccc(COn2c(-c3ccccc3)nc3c2CCc2nonc2-3)cc1 -12.6%
CCOc1ccc(CCNC(=O)Cn2ncn3nc(-c4ccc(OC)cc4)cc3c2=O)cc1 -20%
Cc1ccccc1-c1cc(C(=O)NCc2cccc(Br)c2)nn1CC1CC(c2cccc([N+](=O)[O-])c2)=NO1 (centres undefined) 17.5%
CC(=O)c1ccc(N2CCN(C(=O)/C=C/c3ccc(S(=O)(=O)NCc4ccco4)cc3)CC2)cc1 -2.67%
Cc1ccc(C(C(=O)NC(C)(C)C)N(Cc2cccs2)C(=O)c2ccc3c(c2)OCCO3)cc1 (centres undefined) 9.72%
CCCOC(=O)c1[nH]c2c(c1C)C(=O)CC(c1cc(OC)c(OC)c(OC)c1)C2 (centres undefined) -16.9%
CCOC(=O)C1=CN(c2cccc(F)c2)C=C(C(=O)OCC)C1c1cc(OC)c(O)c([N+](=O)[O-])c1 14.7%
Cc1cc(C)cc(N2CN=C3SCC(=O)N3C2)c1 -9.5%
COc1ccc([C@H]2/C=C\CN(S(=O)(=O)c3ccc(C)cc3)[C@@H](C)C(=O)N2Cc2ccc(F)cc2)cc1 0.303%
CCCCn1nc2cc(C(=O)NC3CCCc4ccccc43)ccc2c1OCC (centres undefined) -28%
COc1ccc(CN2CCN(C(=O)c3ccc(S(=O)(=O)NCc4ccco4)cc3)CC2)cc1 -6.51%
COc1ccc(C2/C=C\CN(S(=O)(=O)c3ccc(C)cc3)CC(=O)N2Cc2cccc(F)c2)cc1 (centres undefined) -0.778%
COc1ccc(-c2nc(CN3CCN(c4ncnc5ccccc45)CC3)c(C)o2)c(OC)c1 0.707%
COc1ccc(CN2CCN(C(=O)c3ccc(S(=O)(=O)NCc4ccco4)cc3)CC2)cc1F 1.25%
Cc1ccc(-c2cc(C(=O)Nc3sc4c(c3C(=O)NCc3ccco3)CCC4)[nH]n2)c(O)c1 46.6%
Cc1nc(NCc2cccnc2)c2c3c(sc2n1)CC(C)CC3 (centres undefined) -4.92%
COc1cc(NC(=O)C2CC(c3c(F)cccc3Cl)=NO2)c(OC)cc1Cl (centres undefined) -16.2%
Oc1ccc(/C=C/c2nc(-c3ccccc3O)n(-c3ccccc3)n2)cc1 1.35%

From PubChem BioAssay AID493194 (Broad Institute, 2011)
